Rows were chosen to be rich in hits. Some 4.2% of all compounds tested hit in one or more screens of this group.
Wnt act = activators of Wnt/beta-catenin signaling. 1.2% of 300,000 active. AID 743398. activation, % at 9.35 µM. Wnt/beta-catenin reporter cell assay, activator, plate reader; in the data active means activation above about 30%, passing the limit was not always enough;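 further: 0% = neutral control wells and 100% = positive control wells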
GAA850 FXN act = activators of GAA850 frataxin (FXN) promoter; activation, % at 6 µM; HEK293 lucGAA850 FXN promoter luciferase reporter, 24 h; percent of 10 µM SAHA response; AID 540364; 0.56% of 360,000 active;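 active means activation above the average of all compounds screened plus 3 SD, cutoff fixed separately per campaign, cut at about 7.5% in these data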;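 further: 0% = DMSO wells and 100% = 10 µM SAHA wells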
MITF TRPM1 HTS = activators of MITF-driven TRPM1 promoter activity in SK-MEL-5 cells; SK-MEL-5 TRPM1-promoter luciferase, 24 h; % of positive control, neutral wells = 0; activation, % at 12.5 µM; 0.75% of 300,000 active; AID 588334;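 active means mean activation of at least 80% with every replicate also reaching 80%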;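 further: 0% = neutral control wells and 100% = parthenolide positive control wells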
esBAF inh = inhibitors of esBAF chromatin remodeling in mouse ES cells | Bmi1-luciferase knock-in reporter, 24 h; 100% = twice the neutral-well signal | reporter increase, % at 12.5 µM | 2% of 350,000 active | AID 602393; in the data active means activation above about 40%;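 further: 0% = median of the plate's neutral control wells and 100% = double that signal; a rise in the Bmi1 reporter signal indicates esBAF inhibition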
AHR act = human AHR activation | P35869 | AHR-responsive luciferase reporter cells, luminescence | activation, % at 5 µM | 2.5% of 320,000 active; in the data active means activation above about 47%;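 further: 0% = vehicle wells and 100% = reference agonist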
Target sequence (P35869 whole entry, looked up): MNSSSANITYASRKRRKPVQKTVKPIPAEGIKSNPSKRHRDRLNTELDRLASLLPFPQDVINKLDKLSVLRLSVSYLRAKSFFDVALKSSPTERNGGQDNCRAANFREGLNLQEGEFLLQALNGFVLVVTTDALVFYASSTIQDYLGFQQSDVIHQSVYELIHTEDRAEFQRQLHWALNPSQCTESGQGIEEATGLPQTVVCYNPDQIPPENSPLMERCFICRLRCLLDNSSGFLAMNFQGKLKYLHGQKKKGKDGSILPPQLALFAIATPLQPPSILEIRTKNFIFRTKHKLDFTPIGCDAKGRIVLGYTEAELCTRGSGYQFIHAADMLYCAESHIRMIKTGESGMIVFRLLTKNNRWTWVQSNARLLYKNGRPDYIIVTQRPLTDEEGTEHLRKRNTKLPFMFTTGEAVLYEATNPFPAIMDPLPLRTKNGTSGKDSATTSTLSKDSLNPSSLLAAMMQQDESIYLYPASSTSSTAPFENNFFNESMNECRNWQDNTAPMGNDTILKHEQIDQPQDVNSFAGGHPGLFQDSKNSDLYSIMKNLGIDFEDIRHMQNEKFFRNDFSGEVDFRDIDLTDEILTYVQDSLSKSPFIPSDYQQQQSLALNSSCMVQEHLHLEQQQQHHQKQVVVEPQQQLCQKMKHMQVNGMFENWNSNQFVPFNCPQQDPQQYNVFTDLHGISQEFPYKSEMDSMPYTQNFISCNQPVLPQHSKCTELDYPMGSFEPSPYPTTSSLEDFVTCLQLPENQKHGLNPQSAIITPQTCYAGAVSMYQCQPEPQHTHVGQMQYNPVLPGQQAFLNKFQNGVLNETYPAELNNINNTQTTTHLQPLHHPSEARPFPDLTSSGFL
* = called active by the depositor; ? = inconclusive; · = no result shown.

SMILES | Wnt act | GAA850 FXN act | MITF TRPM1 HTS | esBAF inh | AHR act
COc1cc(NC(=O)c2cccc(Cl)c2)c(OC)cc1NC(=O)CN1CCCCC1 | -3 | 1 | 14 | · | 71*
COc1ccc(NC(=O)Nc2ccc3[nH]ccc3c2)cc1 | 16 | 2 | · | · | 6
CC(=O)Nc1sc(N/N=C/c2ccc(O)cc2)nc1-c1ccc(C)cc1 | 10 | 1 | -1 | · | 8
CC(C)(C)c1ccc(-c2n[nH]c(=S)n2/N=C/c2ccncc2)cc1 | -1 | 2 | 10 | · | 75*
Cc1ccn2c(NCc3ccc4c(c3)OCO4)c(-c3ccc(O)cc3)nc2c1 | 3 | 4 | 19 | 2 | 66*
COc1ccc(-c2nc(Cn3c(SCc4ccc(C)cc4)nc4ccncc43)c(C)o2)cc1OC | 10 | 3 | · | 12 | 13
N#C/C(=C/c1ccc(N2CCOCC2)o1)c1ccc(Br)cc1 | · | 16* | 63 | · | 3
COc1ccc(-n2nc3cc(C)c(NC(C)=O)cc3n2)cc1 | 5 | 3 | -2 | -49 | 75*
C[C@@H]1CCCCO[C@H](CN(C)S(=O)(=O)c2ccccc2)[C@@H](C)CN([C@H](C)CO)C(=O)c2cc(N(C)C)ccc2O1 | · | · | · | 0 | ·
COc1ccc(C(=O)Nc2c(O)ccc3ccccc23)cc1OC | 1 | 2 | -15 | 7 | 53*
Cc1noc(C)c1S(=O)(=O)Nc1ccc2c(c1)C(=O)N([C@H](C)CO)C[C@@H](C)[C@@H](CN(C)C(=O)Nc1ccccc1)OCCCC[C@@H](C)O2 | · | · | · | 7 | ·
CC(=O)C(C)Oc1ccc2c3c(c(=O)oc2c1)CCCCC3 (stereo not drawn) | · | 5 | ? | 66* | 8
Cc1noc(C)c1S(=O)(=O)N(C)C[C@H]1OCCCC[C@@H](C)Oc2ccc(NS(=O)(=O)c3ccc(Cl)cc3)cc2C(=O)N([C@H](C)CO)C[C@@H]1C | · | · | · | 2 | ·
CO[C@@H]1CN(C)C(=O)c2ccc(NC(=O)C3CC3)cc2OC[C@H](C)N(Cc2ccccc2)C[C@@H]1C | · | · | · | 1 | ·
C[C@@H]1CN([C@H](C)CO)C(=O)c2cccc(NC(=O)C3CCOCC3)c2O[C@@H]1CN(C)S(=O)(=O)c1cn(C)cn1 | · | · | · | -6 | ·
CC(C)C(=O)Nc1sc2c(c1C#N)CCCCC2 | 14 | 2 | · | 50* | 7
CC(C)C(=O)Nc1cccc(NC(=O)c2cccc([N+](=O)[O-])c2)c1 | -2 | -2 | · | -8 | 7
CC(=O)c1ccc(NC(=O)c2ccc3snnc3c2)cc1 | 14 | 4 | 85* | 63* | 10
CCOc1ccc2[nH]c3c(N4CCC5(CC4)OCCO5)ncnc3c2c1 | -7 | · | · | · | 71*
O=C1/C(=C\c2cccs2)Sc2ccc3ccccc3c21 | ? | 6 | 21 | 21 | 62*
O=C(NCc1cccs1)Nc1cccc(Cl)c1 | · | 4 | 42 | 59* | 5
Cc1cc(NC(=O)OC2CCCCC2)ccc1[N+](=O)[O-] | 16 | 3 | 120* | 67* | 2
N=c1c2c3c(sc2nc2n1CCCCC2)CCCCC3 | · | 1 | 70 | 48* | 16
O=C(NC1CCC1)C1CCC(=O)N(Cc2cccc(F)c2)C1 (stereo not drawn) | 3 | 3 | 4 | 6 | ·
Cc1ccc(S(=O)(=O)N[C@@H]2CC[C@H](CC(=O)NCCN3CCCCC3)O[C@@H]2CO)cc1 | · | · | · | 2 | ·
SMILES | Wnt act | GAA850 FXN act | MITF TRPM1 HTS | esBAF inh | AHR act
C[C@H]1CN([C@@H](C)CO)C(=O)Cc2cc(NS(C)(=O)=O)ccc2O[C@@H]1CN(C)C(=O)NC1CCCCC1 | · | · | · | 1 | ·
OC(c1ccc(-c2ccccc2)cc1)c1ncc(-c2ccccc2F)[nH]1 (stereo not drawn) | -1 | 1 | · | -7 | ·
COc1ccccc1C(=O)Nc1nc2cc3c(cc2s1)OCCO3 | · | 3 | 12 | 35 | 11
C#CCSc1ncc(-c2ccccc2)cn1 | 9 | 1 | 59 | 73* | 1
COc1cc(/C=N/NC(=O)CNC(=O)c2ccccc2)ccc1OC(=O)c1cccs1 | 33* | -1 | 13 | 0 | 26
COc1cc2c(cc1NC(=O)C(C)Sc1cccc[n+]1[O-])oc1ccccc12 (stereo not drawn) | -5 | 7 | -5 | · | 99*
N#C/C(=N\Nc1ccc(F)cc1)C(=N)N1CCCCC1 | · | 4 | 114* | 13 | 4
COc1ccc(/C=C/c2noc(-c3ccccc3O)n2)cc1 | · | 3 | 98* | · | 6
Cc1cccc(-c2cc3nc(C)cc(N4CC(C)CC(C)C4)n3n2)c1 (stereo not drawn) | · | 2 | 7 | -1 | 6
O=C1c2ccccc2C(=O)N1CCCCN(C(=O)c1ccc(Cl)s1)c1ccc(Cl)cc1 | -1 | 0 | -3 | · | 7
COc1ccc(-c2cnc3c(c2)C(=O)N([C@@H](C)CO)C[C@H](C)[C@H](CN(C)C(=O)C2CCCCC2)O3)cc1 | · | · | · | -6 | ·
Cc1ccc(NC(=O)/C(C#N)=C/c2ccsc2)c(C)c1 | 4 | 1 | 49 | · | 5

High-throughput results as filed in PubChem BioAssay.
